# According to PubChem BioAssay (NCATS):
# Results filed as inconclusive are left out. Entries that show only a call come without a potency. The source made the active and inactive calls. Unless noted, calls follow the shape of the full dose curve.
# How the values were obtained:
# [1] = P-glycoprotein substrates identified in KB-8-5-11 adenocarcinoma cell line, qHTS therapeutic library screen (AID 1346987; active = well fitted curve in the direction sought with a large enough effect; an effect the other way counts as inactive or inconclusive; also: nearly all actives have a fitted effect of over 65% in size); details: KB-8-5-11 (P-gp overexpressing) viability, CellTiter-Glo, 72 h; series mostly up to 44.5 µM
# Procedure, shortened: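 In this qHTS, P-gp-rich KB-8-5-11 cells received library compounds across a concentration range. Viability was quantified by luminescence after 72 h at 37 degree C.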
# [2] = Natriuretic polypeptide receptor (hNpr1) antagonism - Pilot counterscreen GloSensor control cell line (AID 1347045); details: HEK293 cGMP GloSensor cells, SNP-stimulated luminescence, 20 min; series mostly up to 38.3 µM
# Procedure, shortened: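 HEK293 cGMP-sensor cells; 2% GloSensor reagent 2 h RT; LOPAC compounds in 1:5 titrations 30-50 min; 50 uM SNP 20 min; luminescence pre-read and post-read.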
# [3] = target: Atrial natriuretic peptide receptor 1 (Homo sapiens) (UniProt P16066); experiment: Natriuretic polypeptide receptor (hNpr1) antagonism - Pilot screen (AID 1347049); details: hNpr1 cells, antagonist mode cGMP read-out; series mostly up to 57.5 µM;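 also: HEK293 cells with hNpr1 and GloSensor cGMP luciferase stimulated by 0.1 nM hNppA; agonist-evoked cGMP luminescence read 20 min after hNppA addition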
# Procedure, shortened: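 Receptor antagonism read as cGMP-dependent luminescence in hNpr1/pGS-40F HEK293 cells: pre-read after 30 min compound exposure, post-read 20 min after hNppA agonist at 0.1 nM final, all at room temperature, protected from light; A-71915 titration as control.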
# [4] = target: Atrial natriuretic peptide receptor 2 (Homo sapiens) (UniProt P20594); experiment: Natriuretic polypeptide receptor (hNpr2) antagonism - Pilot subtype selectivity assay (AID 1347050); details: NPR2-expressing cells, cGMP antagonist-mode read-out; series mostly up to 38.3 µM
# Procedure, shortened: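 Antagonist mode: compounds (LOPAC1280, seven 1:5 dilutions) added 30 min before 1 nM hNppC stimulation of hNpr2-HEK293 cGMP-sensor cells; luminescence read before and 20 min after agonist at ambient temperature.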
# [5] = NS1 protein of Zika virus - qHTS assay to identify small molecule inhibitors in human HEK 293 cells (AID 1347053; active = well fitted curve in the direction sought with a large enough effect; an effect the other way counts as inactive or inconclusive; also: nearly all actives have a fitted effect of over 55% in size); details: HEK293 ZIKV MR766 infection, NS1 TR-FRET, 24 h; series mostly up to 46.1 µM
# Procedure, shortened: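 Read-out is a two-antibody TR-FRET for ZIKV NS1, normalized between uninfected cells and infected cells. Compound added 1 h before MR766 infection at MOI 0.5; human HEK 293 cells incubated 24 h, 37 C.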
# Chain of Atrial natriuretic peptide receptor 2 (Homo sapiens) (P20594 whole entry, looked up): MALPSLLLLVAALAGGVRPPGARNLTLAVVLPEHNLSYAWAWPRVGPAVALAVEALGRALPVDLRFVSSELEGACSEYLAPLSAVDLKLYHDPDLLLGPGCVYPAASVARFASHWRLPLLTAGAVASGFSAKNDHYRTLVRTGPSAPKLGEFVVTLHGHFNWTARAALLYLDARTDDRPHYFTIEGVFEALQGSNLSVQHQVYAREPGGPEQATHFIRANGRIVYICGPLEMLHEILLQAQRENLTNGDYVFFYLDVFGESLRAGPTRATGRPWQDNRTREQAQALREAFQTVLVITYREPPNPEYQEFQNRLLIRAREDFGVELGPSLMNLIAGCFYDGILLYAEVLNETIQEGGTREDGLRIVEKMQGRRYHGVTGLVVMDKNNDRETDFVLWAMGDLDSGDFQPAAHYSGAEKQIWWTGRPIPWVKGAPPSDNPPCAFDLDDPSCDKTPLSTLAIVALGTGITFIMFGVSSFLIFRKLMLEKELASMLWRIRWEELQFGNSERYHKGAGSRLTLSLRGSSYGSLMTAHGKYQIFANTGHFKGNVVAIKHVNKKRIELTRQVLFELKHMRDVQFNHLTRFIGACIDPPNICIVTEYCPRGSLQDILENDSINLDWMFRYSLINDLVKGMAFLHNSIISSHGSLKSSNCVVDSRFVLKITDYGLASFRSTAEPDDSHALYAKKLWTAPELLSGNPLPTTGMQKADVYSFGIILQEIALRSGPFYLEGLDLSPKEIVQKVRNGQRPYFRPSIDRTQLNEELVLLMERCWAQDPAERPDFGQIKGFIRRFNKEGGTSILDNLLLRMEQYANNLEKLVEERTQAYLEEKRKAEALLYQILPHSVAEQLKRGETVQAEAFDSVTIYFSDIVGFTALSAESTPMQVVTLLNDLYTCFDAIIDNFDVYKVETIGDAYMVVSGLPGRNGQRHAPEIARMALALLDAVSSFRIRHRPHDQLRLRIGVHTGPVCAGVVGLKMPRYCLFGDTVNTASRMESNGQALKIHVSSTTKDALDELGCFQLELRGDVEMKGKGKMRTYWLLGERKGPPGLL
# Chain of Atrial natriuretic peptide receptor 1 (Homo sapiens) (P16066 whole entry, looked up): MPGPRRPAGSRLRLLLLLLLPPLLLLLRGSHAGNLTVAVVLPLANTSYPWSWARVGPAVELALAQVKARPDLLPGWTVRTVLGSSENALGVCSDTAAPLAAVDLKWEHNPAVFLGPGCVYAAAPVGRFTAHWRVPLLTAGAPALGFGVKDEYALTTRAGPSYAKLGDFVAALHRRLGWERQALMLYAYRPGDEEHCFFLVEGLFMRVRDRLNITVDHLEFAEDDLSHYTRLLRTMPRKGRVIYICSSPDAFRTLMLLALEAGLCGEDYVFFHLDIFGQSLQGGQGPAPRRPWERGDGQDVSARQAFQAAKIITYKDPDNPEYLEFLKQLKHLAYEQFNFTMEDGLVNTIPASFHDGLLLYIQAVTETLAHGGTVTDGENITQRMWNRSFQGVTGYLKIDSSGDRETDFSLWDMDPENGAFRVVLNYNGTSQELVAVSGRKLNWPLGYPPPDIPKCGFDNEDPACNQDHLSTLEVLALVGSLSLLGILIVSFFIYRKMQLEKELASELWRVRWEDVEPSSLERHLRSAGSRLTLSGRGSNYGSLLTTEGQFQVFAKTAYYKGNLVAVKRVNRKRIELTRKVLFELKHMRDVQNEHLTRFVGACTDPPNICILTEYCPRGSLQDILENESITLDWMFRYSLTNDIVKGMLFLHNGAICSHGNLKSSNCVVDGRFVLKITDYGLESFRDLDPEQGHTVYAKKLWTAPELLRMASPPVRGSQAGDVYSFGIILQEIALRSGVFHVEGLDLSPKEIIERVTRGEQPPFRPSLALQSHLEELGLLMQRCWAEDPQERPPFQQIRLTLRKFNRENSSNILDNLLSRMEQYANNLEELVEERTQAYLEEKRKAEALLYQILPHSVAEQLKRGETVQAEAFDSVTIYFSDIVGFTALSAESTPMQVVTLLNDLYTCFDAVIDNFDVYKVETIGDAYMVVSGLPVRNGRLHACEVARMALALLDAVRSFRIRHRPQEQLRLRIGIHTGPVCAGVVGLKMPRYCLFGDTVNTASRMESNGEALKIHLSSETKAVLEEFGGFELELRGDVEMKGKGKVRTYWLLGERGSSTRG
structure (smiles),measurement,setting,value
CN(C)CCc1c[nH]c2ccc(CN3CCN(C)S3(=O)=O)cc12,Potency,[1],inactive
N[C@@H](CCl)C(=O)O,Potency,[2],inactive
same,Potency,[3],inactive
same,Potency,[4],inactive
CCCn1c(C)c(C(=O)c2ccc3ccccc3c2)c2ccccc21,Potency,[2],inactive
same,Potency,[3],inactive
same,Potency,[4],inactive
CCN(CCCl)Cc1ccccc1Br,Potency,[2],inactive
same,Potency,[3],inactive
same,Potency,[4],inactive
CN1C(=O)c2ccccc2NC(=O)[C@]12O[C@@H]2c1ccccc1,Potency,[1],inactive
CN1CCc2cc(O)cc3c2[C@H]1Cc1ccc(O)c(O)c1-3,Potency,[2],inactive
same,Potency,[3],inactive
same,Potency,[4],inactive
same,outcome,[5],inactive
COc1ccc2c(c1)[C@@]13CCCC[C@H]1[C@@H](C2)NCC3,Potency,[2],inactive
same,Potency,[3],inactive
same,Potency,[4],inactive
COC(=O)C1(C)CCC(=O)C2(C)c3c(O)cc(C(C)C)cc3C(O)C(OC(C)=O)C12 (configuration not stated),Potency,[1],inactive
CCCSP(=O)(OCC)SCCC,Potency,[1],inactive
same,outcome,[5],inactive
Clc1ccc(OCC2=NCCN2)cc1Cl,Potency,[1],inactive
CCN1C[C@]2(COC)[C@H](O)C[C@H](OC)[C@]34[C@@H]5C[C@]6(O)[C@H](OC(=O)c7ccccc7)[C@@H]5[C@@](O)([C@H]([C@H](OC)[C@H]23)[C@@H]14)[C@@H](O)[C@@H]6OC,Potency,[1],inactive
COc1ccc2c(c1)c(CCN1CCOCC1)c(C)n2C(=O)c1cccc(Cl)c1Cl,Potency,[2],inactive
same,Potency,[3],inactive
same,Potency,[4],inactive
OCCCCC#Cc1cncc(OC[C@@H]2CCN2)c1,Potency,[1],inactive
C[C@@H]1[C@@H]2Cc3ccc(O)cc3[C@@]1(C)CCN2CC1CC1,Potency,[1],inactive
same,Potency,[2],inactive
same,Potency,[3],inactive
same,Potency,[4],inactive
CC(=O)OC1CC(O)C2(C)C(CC(OC(C)=O)C3(C)C2CCC2(C)C(c4ccoc4)C(=O)C4OC423)C1(C)C (configuration not stated),Potency,[1],inactive
